The values that follow come from paper PMC7862700, “An all-to-all approach to the identification of sequence-specific readers for epigenetic DNA modifications on cytosine”.

Holding throughout (experiment): DAPPL (digital affinity profiling via proximity ligation, sequencing); 10 mM Tris-HCl pH 7.5, 50 mM NaCl, 1 mM DTT, 4% glycerol, room temperature, 30 min; GST-TFs on glutathione beads, 16-mer random dsDNA library, 0.1% formaldehyde crosslink after washing; high values mean tight binding
One assay addresses T1, FEV (Homo sapiens, UniProt Q99581 1-238).
T1 sequence: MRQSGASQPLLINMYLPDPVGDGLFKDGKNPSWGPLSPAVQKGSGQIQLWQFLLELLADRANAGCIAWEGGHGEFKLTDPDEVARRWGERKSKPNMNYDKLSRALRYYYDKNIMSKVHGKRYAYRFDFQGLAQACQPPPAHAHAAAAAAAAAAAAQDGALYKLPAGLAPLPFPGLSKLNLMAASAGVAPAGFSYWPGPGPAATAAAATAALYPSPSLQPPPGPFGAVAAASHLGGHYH
Conditions: protein: recombinant; tags: N-terminal GST; dsDNA, one strand shown. In short, it runs like this: (§1)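 After expression in yeast as GST fusions, human transcription factors were bound to glutathione beads, DNA-barcoded and mixed with a tag-only sample. The pools were incubated with 200 nmole of a 16-mer random double-stranded DNA library in Tris/NaCl/DTT/glycerol buffer (30 min, room temperature), washed and crosslinked with 0.1% formaldehyde. Proximity ligation with BsaI/T4 ligase ran for 1 h at 37 °C, before PCR amplification and sequencing on an Illumina NextSeq500. Binding signal is a hexamer's read frequency for a factor divided by its frequency for the tag-only sample.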

The target of a further assay is ETV5 (Homo sapiens, UniProt P41161 1-510). Conditions: protein: recombinant; tags: N-terminal GST; dsDNA, one strand shown. Summed up:
as §1

For a further assay, the target named is HSF1 (Homo sapiens, UniProt Q00613 1-529). Conditions: protein: recombinant; tags: N-terminal GST; chain copies: 3; dsDNA, one strand shown. In short, it runs like this: as §1
Sequence of HSF1 (Q00613 whole entry): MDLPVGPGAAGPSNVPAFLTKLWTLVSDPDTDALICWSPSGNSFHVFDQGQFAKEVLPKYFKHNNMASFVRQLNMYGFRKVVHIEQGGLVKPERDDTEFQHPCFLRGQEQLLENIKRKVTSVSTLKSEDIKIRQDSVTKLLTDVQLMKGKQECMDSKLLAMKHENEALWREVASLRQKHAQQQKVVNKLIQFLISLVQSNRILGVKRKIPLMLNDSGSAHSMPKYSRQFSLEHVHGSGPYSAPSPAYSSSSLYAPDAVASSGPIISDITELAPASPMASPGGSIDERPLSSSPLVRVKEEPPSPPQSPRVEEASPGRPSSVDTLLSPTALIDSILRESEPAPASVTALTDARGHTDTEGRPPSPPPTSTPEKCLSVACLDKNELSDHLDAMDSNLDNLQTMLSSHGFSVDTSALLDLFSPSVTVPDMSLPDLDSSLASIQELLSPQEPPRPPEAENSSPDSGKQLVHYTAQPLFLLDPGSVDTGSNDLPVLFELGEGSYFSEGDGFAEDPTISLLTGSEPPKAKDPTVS
The target in another assay is T2, SPIC (Homo sapiens, UniProt Q8N5J4 1-248).
T2 sequence: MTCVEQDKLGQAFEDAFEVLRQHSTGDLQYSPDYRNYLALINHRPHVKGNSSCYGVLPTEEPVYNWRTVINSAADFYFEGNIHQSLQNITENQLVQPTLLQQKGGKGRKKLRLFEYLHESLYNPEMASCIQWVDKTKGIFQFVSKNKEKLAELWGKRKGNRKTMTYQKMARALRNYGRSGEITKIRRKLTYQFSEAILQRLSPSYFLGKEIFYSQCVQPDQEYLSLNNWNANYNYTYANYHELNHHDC
To be noted: protein: recombinant; tags: N-terminal GST; dsDNA, one strand shown. In short, it runs like this:
as §1

In a further assay the target is ELF4 (Homo sapiens, UniProt Q99607 1-663). Conditions: protein: recombinant; tags: N-terminal GST; dsDNA, one strand shown. In short, it runs like this: as §1
Sequence of ELF4 (Q99607 whole entry): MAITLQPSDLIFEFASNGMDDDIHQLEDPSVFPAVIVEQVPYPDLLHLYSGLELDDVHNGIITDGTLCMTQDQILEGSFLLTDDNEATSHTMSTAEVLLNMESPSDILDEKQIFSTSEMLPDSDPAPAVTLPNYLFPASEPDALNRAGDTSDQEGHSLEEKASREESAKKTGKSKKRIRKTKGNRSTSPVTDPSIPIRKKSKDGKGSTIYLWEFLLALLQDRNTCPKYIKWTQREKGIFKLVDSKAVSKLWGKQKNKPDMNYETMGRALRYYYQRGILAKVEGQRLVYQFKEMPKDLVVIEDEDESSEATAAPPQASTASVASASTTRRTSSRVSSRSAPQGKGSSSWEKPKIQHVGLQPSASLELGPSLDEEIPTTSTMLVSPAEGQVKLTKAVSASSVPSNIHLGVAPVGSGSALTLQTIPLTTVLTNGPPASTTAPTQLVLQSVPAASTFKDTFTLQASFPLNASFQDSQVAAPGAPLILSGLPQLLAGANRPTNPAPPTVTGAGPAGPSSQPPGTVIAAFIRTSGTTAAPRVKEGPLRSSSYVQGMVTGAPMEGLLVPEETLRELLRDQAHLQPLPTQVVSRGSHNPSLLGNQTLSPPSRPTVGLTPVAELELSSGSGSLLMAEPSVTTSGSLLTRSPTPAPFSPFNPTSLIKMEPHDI
The target in another assay is T3, ELK4 (Homo sapiens, UniProt P28324-2 1-405).
T3 sequence: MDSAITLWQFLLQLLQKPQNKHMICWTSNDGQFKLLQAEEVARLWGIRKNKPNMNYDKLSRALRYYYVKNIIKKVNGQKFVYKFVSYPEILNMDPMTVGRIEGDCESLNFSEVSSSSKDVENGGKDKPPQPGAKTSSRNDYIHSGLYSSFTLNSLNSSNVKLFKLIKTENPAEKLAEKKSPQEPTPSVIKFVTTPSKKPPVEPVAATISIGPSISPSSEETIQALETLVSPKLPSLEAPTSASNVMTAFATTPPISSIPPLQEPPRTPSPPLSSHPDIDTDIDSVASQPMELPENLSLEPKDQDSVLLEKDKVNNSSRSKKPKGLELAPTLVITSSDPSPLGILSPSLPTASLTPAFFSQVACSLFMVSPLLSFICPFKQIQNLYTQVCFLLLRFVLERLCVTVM
To be noted: protein: recombinant; tags: N-terminal GST; dsDNA, one strand shown. Summed up:
as §1

The next assay addresses T4, ETV2 (Homo sapiens, UniProt O00321 1-342).
T4 sequence: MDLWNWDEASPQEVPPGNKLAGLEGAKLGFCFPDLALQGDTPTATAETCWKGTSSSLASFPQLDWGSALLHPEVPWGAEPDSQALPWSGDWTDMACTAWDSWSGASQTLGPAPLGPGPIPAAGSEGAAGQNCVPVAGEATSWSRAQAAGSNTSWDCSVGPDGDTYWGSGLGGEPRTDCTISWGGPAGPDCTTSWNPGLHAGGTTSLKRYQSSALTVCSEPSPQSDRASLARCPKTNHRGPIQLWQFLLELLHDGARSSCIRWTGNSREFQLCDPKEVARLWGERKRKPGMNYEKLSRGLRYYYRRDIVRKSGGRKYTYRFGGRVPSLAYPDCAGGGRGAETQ
Conditions: protein: recombinant; tags: N-terminal GST; dsDNA, one strand shown. Summed up:
as §1

A further assay addresses T5, ELF3 (Homo sapiens, UniProt P78545 1-371).
T5 sequence: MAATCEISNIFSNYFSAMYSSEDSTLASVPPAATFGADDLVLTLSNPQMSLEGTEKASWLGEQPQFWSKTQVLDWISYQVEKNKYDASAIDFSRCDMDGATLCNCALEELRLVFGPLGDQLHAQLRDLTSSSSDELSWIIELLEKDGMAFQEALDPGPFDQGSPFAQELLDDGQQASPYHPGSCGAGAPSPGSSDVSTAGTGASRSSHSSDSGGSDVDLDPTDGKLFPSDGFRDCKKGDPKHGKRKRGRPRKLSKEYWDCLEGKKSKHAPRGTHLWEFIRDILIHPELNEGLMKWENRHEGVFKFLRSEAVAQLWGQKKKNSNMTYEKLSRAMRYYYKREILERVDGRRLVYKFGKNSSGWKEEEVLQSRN
To be noted: protein: recombinant; tags: N-terminal GST; dsDNA, one strand shown. In short, it runs like this: as §1

A further assay has as its target CRX (Homo sapiens, UniProt O43186 1-299). To be noted: protein: recombinant; tags: N-terminal GST; dsDNA, one strand shown. In short, it runs like this:
as §1

The next assay concerns the target ETV1 (Homo sapiens, UniProt P50549 1-477). Conditions: protein: recombinant; tags: N-terminal GST; dsDNA, one strand shown. Summed up: as §1

Sequence of CRX (O43186 whole entry): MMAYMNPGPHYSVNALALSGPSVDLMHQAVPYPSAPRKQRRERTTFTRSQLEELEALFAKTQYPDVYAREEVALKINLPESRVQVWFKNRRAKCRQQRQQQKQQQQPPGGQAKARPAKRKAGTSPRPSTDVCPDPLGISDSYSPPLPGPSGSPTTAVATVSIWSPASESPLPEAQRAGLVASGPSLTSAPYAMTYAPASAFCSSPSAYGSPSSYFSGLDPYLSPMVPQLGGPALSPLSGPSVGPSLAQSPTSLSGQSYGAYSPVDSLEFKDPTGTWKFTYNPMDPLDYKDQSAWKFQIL
Sequence of ETV5 (P41161 whole entry): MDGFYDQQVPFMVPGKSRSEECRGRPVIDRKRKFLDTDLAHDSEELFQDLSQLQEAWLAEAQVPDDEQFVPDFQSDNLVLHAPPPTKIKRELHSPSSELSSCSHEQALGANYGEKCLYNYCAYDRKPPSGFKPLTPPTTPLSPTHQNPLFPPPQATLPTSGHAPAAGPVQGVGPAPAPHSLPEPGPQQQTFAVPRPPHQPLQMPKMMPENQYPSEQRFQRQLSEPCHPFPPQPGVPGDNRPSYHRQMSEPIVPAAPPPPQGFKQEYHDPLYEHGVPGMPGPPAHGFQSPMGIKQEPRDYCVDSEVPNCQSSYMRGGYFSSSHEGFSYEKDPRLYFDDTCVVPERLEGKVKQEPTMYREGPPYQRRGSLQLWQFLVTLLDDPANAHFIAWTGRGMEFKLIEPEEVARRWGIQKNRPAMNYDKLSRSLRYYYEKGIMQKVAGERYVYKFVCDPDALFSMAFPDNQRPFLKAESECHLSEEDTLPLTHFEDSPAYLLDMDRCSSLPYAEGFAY
Sequence of ETV1 (P50549 whole entry): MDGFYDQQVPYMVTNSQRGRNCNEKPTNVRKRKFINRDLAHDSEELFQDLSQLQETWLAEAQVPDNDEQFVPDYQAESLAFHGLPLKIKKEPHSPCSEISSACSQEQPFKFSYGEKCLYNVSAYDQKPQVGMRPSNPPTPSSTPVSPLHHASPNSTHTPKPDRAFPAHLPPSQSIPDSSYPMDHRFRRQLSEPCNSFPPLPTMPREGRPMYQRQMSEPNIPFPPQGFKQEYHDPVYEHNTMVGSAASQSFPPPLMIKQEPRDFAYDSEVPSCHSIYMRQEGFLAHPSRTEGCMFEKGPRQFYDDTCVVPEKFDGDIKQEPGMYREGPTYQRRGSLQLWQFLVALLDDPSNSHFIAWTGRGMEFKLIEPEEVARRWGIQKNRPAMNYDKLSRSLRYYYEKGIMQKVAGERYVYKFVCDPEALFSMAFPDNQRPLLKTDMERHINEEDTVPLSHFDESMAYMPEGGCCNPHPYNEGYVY

Consider GCATTT, for which the binding signal with FEV was 1.57 fold enrichment (6-mer frequency, TF over GST control); with ETV5, 1.38 fold enrichment (6-mer frequency, TF over GST control); with HSF1, 1.15 fold enrichment (6-mer frequency, TF over GST control); in the assay with SPIC, 1.37 fold enrichment (6-mer frequency, TF over GST control); with ELF4, 1.4 fold enrichment (6-mer frequency, TF over GST control); in the assay with ELK4 it was 1.27 fold enrichment (6-mer frequency, TF over GST control). For the same sequence, the binding signal with ETV2 is 1.25 fold enrichment (6-mer frequency, TF over GST control); with ELF3, 1.33 fold enrichment (6-mer frequency, TF over GST control); in the assay with CRX, 1.16 fold enrichment (6-mer frequency, TF over GST control); with ETV1, 1.37 fold enrichment (6-mer frequency, TF over GST control).

TAAAGT: the binding signal is 1.1 fold enrichment (6-mer frequency, TF over GST control) with FEV; 1.13 fold enrichment (6-mer frequency, TF over GST control) with ETV5; 1.37 fold enrichment (6-mer frequency, TF over GST control) with HSF1; 1.13 fold enrichment (6-mer frequency, TF over GST control) in the assay with SPIC; 1.13 fold enrichment (6-mer frequency, TF over GST control) in the assay with ELF4; 1.27 fold enrichment (6-mer frequency, TF over GST control) with ELK4. Besides, the binding signal in the assay with ETV2 is 1.11 fold enrichment (6-mer frequency, TF over GST control); with ELF3, 1.13 fold enrichment (6-mer frequency, TF over GST control); with CRX it was 1.75 fold enrichment (6-mer frequency, TF over GST control); with ETV1, 1.21 fold enrichment (6-mer frequency, TF over GST control).

Turning to TACCAC, the binding signal with FEV was 1.3 fold enrichment (6-mer frequency, TF over GST control); in the assay with ETV5, 1.19 fold enrichment (6-mer frequency, TF over GST control); with HSF1 it was 1.12 fold enrichment (6-mer frequency, TF over GST control); with SPIC, 1.25 fold enrichment (6-mer frequency, TF over GST control); with ELF4, 1.23 fold enrichment (6-mer frequency, TF over GST control); in the assay with ELK4, 1.18 fold enrichment (6-mer frequency, TF over GST control). For the same sequence, the binding signal with ETV2 is 1.2 fold enrichment (6-mer frequency, TF over GST control); with ELF3, 1.25 fold enrichment (6-mer frequency, TF over GST control); in the assay with CRX it was 1.17 fold enrichment (6-mer frequency, TF over GST control); with ETV1, 1.24 fold enrichment (6-mer frequency, TF over GST control).

For the sequence CCCTTA, the binding signal in the assay with FEV is 1.24 fold enrichment (6-mer frequency, TF over GST control); in the assay with ETV5, 1.28 fold enrichment (6-mer frequency, TF over GST control); in the assay with HSF1, 1.28 fold enrichment (6-mer frequency, TF over GST control); with SPIC, 1.31 fold enrichment (6-mer frequency, TF over GST control); with ELF4, 1.39 fold enrichment (6-mer frequency, TF over GST control); with ELK4, 1.21 fold enrichment (6-mer frequency, TF over GST control). In addition, the binding signal in the assay with ETV2 is 1.41 fold enrichment (6-mer frequency, TF over GST control); in the assay with ELF3, 1.29 fold enrichment (6-mer frequency, TF over GST control); in the assay with CRX, 1.59 fold enrichment (6-mer frequency, TF over GST control); in the assay with ETV1, 1.21 fold enrichment (6-mer frequency, TF over GST control).

With TTCGAC, the binding signal is 1.5 fold enrichment (6-mer frequency, TF over GST control) with FEV; 1.46 fold enrichment (6-mer frequency, TF over GST control) with ETV5; 1.75 fold enrichment (6-mer frequency, TF over GST control) with HSF1; 1.35 fold enrichment (6-mer frequency, TF over GST control) with SPIC; 1.63 fold enrichment (6-mer frequency, TF over GST control) with ELF4; 1.43 fold enrichment (6-mer frequency, TF over GST control) with ELK4. Further, the binding signal with ETV2 was 1.35 fold enrichment (6-mer frequency, TF over GST control); in the assay with ELF3 it was 1.46 fold enrichment (6-mer frequency, TF over GST control); in the assay with CRX it was 1.44 fold enrichment (6-mer frequency, TF over GST control); with ETV1 it was 1.44 fold enrichment (6-mer frequency, TF over GST control).

With AACCAA, the binding signal is 1.19 fold enrichment (6-mer frequency, TF over GST control) in the assay with FEV; 1.21 fold enrichment (6-mer frequency, TF over GST control) with ETV5; 1.08 fold enrichment (6-mer frequency, TF over GST control) in the assay with HSF1; 1.1 fold enrichment (6-mer frequency, TF over GST control) in the assay with SPIC; 1.33 fold enrichment (6-mer frequency, TF over GST control) with ELF4; 1.05 fold enrichment (6-mer frequency, TF over GST control) with ELK4. Moreover, the binding signal with ETV2 is 1.21 fold enrichment (6-mer frequency, TF over GST control); with ELF3, 1.32 fold enrichment (6-mer frequency, TF over GST control); in the assay with CRX, 1.09 fold enrichment (6-mer frequency, TF over GST control); with ETV1, 1.2 fold enrichment (6-mer frequency, TF over GST control).

Consider TCTTTG, for which the binding signal with FEV is 1.09 fold enrichment (6-mer frequency, TF over GST control); with ETV5 it was 1.16 fold enrichment (6-mer frequency, TF over GST control); in the assay with HSF1 it was 1.24 fold enrichment (6-mer frequency, TF over GST control); with SPIC, 1.13 fold enrichment (6-mer frequency, TF over GST control); in the assay with ELF4, 1.17 fold enrichment (6-mer frequency, TF over GST control); in the assay with ELK4 it was 1.2 fold enrichment (6-mer frequency, TF over GST control). The binding signal with ETV2 is 1.05 fold enrichment (6-mer frequency, TF over GST control); with ELF3, 1.18 fold enrichment (6-mer frequency, TF over GST control); in the assay with CRX it was 1.27 fold enrichment (6-mer frequency, TF over GST control); with ETV1, 1.1 fold enrichment (6-mer frequency, TF over GST control).
